From PubChem BioAssay AID1273 (Columbia University Molecular Screening Center, 2008)
Screen size: about 130,000 compounds; about 1,200 (0.92%) were called active.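 Rule for the calls: active = inhibition above the mean plus 3 SD, with well images judged a real hit on visual review (cut at about 60% in these data, passing the limit was not always enough); inconclusive = inhibition over the cutoff but images rejected on review; inactive = inhibition not above the cutoff.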 Many of the other results were omitted from the sample, so actives are more common in it than they were.

experiment: insulin gene promoter suppression in islet cells – imaging, TRM-6 cells (human fetal islet line), eGFP reporter, cell count, primary screen (AID 1273;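 for normalized cell count: cells exposed to compound for 48 h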); settings: at 2 µM; inhibition: stronger effect = higher value; normalized cell count: measured here: cell count, toxicity

Row | SMILES | inhibition | normalized cell count [%]
1 | CC(c1ccccc1)(c1ccccc1)c1ccncc1 | 27.3% (inactive) | 109
2 | CCOP(=O)(OCC)C(NC(=O)c1ccc(C)cc1)C(Cl)(Cl)Cl (stereo not given) | -37.5% (inactive) | 107
3 | CC(=O)c1ccc(OC(NC(=O)Cc2ccccc2)C(Cl)(Cl)Cl)cc1 (stereo not given) | -6.45% (inactive) | 137
4 | Cc1ccsc1C(=O)C1CCCN(Cc2ccc(O)cc2)C1 (stereo not given) | 11.1% (inactive) | 139
5 | CCN(CC)C(=O)c1ccc(NC(=O)c2cc(-n3cnnc3)ccc2Cl)cc1 | 86.7% (active) | 44.7
6 | O=C(OCCN1CCOCC1)C1(c2ccccc2)CCCC1 | -36.4% (inactive) | 95.2
7 | COP(=O)(OC)C(NC(=O)c1ccc(C)cc1)C(Cl)(Cl)Cl (stereo not given) | 78.6% (active) | 102
8 | C=CCN(CC=C)C(=O)Nc1ccc(OCC)cc1 | 36.8% (inactive) | 88.5
9 | CN(C)P(=S)(Nc1ccccc1)C(Cl)(Cl)Cl (stereo not given) | 26.7% (inactive) | 29.6
10 | Cc1ccc(-c2nn(CCC#N)cc2C(=O)O)cc1C | -30% (inactive) | 85.1
